Measurements from PubChem BioAssay (Tox21).
Values joined by “and” are separate entries in the source; they are usually repeats but may differ in a detail not shown here. Equal entries are not always repeated. Results filed as inconclusive are left out. Active and inactive are the calls of the source. Calls come from the whole dose curve.

Key:
[1] = biological target: Acetylcholinesterase (Homo sapiens) (UniProt P22303); test: Acetylcholinesterase (AChE) small molecule antagonists: colormetric cell-based qHTS assay (AID 1347395); note: nearly all actives have a fitted effect of over 30% in size
Sequence of Acetylcholinesterase (Homo sapiens) (P22303 whole entry, looked up): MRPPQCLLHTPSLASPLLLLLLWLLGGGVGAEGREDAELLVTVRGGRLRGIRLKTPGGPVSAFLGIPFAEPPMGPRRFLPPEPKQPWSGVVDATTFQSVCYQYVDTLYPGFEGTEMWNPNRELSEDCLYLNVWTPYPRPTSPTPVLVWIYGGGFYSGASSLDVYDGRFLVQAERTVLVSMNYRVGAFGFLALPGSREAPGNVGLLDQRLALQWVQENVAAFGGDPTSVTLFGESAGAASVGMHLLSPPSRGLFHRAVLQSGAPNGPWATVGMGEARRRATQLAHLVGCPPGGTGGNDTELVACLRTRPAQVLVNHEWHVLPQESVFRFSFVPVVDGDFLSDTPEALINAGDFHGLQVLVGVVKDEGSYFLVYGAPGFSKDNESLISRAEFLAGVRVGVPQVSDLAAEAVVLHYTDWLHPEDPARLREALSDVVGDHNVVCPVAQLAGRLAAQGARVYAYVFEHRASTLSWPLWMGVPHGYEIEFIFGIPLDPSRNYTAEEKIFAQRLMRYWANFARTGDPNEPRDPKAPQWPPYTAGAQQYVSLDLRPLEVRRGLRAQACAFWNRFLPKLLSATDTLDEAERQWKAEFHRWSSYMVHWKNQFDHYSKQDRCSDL
Procedure, shortened: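 SH-SY5Y cells; cpd 30 min 37 C; + DTNB/acetylthiocholine, 90 min 37 C; colorimetric thiocholine read; qHTS.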

[2] = biological target: Acetylcholinesterase (Homo sapiens) (UniProt P22303); test: Acetylcholinesterase (AChE) small molecule antagonists: enzyme-based qHTS assay (AID 1347397); details: Potency: AChE enzyme activity inhibition; outcome: AChE enzyme activity inhibition; note: nearly all actives have a fitted effect of over 55% in size; note: potency is the fitted concentration of half-maximal effect
Procedure, shortened: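 Colorimetric DTNB readout of acetylthiocholine hydrolysis, 10 min at room temperature, after 30 min room-temperature exposure of 50 mU/mL recombinant human enzyme to compound; DMSO vehicle control.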

[3] = biological target: Acetylcholinesterase (Homo sapiens) (UniProt P22303); test: Acetylcholinesterase (AChE) small molecule antagonists: fluorescence cell-based qHTS assay (AID 1347398); details: Potency: AChE activity; outcome: AChE activity; note: nearly all actives have a fitted effect of over 50% in size; note: potency is the fitted concentration of half-maximal effect
Procedure, shortened: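 Cellular AChE activity read as thiocholine from acetylthiocholine hydrolysis, detected by Thiolite Green fluorescence at 490/520 nm after 40 min at room temperature. Compounds were pre-incubated 30 min at 37 C on adherent SH-SY5Y cells.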

[4] = biological target: Acetylcholinesterase (Homo sapiens) (UniProt P22303); test: Acetylcholinesterase (AChE) small molecule antagonists: enzyme-based qHTS assay with human liver microsomes (AID 1347399); details: Potency: qHTS inhibition; outcome: qHTS inhibition; note: nearly all actives have a fitted effect of over 60% in size
Procedure, shortened: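 Recombinant human AChE (50 mU/mL in the enzyme mix) and human liver microsomes (0.25 mg/mL final) were preincubated with compound and NADPH (0.25 mg/mL final) for 30 min at 37 C. Acetylthiocholine/DTNB was then added; thiocholine was read colorimetrically after 10 min at room temperature.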

Measured: Potency

C[C@]12CCC(=O)C=C1CC[C@H]1[C@@H]3CC[C@](O)(C(=O)CO)[C@@]3(C)C[C@H](O)[C@@]12F
inactive: all assays above

CC(C)(C)NC[C@H](O)COc1cccc2c1CCCC2=O
inactive: all assays above

O=C1CCCCCCCCCCCN1
inactive: all assays above

CC(=O)CC(=O)N(C)C
inactive: all assays above

COc1nccnc1CC(C)C
inactive: all assays above

O=C(Oc1ccccc1)c1ccccc1
inactive: all assays above

CCC(Cc1c(I)cc(I)c(N)c1I)C(=O)O (stereo not given)
inactive: all assays above

Clc1ccc2c(c1)C(N1CCNCC1)=Nc1ccccc1O2
inactive: all assays above

CCCCCCCCCCCC(=O)OC[C@@H](O)[C@H]1OC[C@H](OCCO)[C@H]1OCCO
inactive: all assays above

CCOC(=O)NCCC[Si](OCC)(OCC)OCC
inactive: all assays above

CO[C@H]1C=CO[C@@]2(C)Oc3c(C)c(O)c4c(O)c(c(/C=N/N5CCN(C)CC5)c(O)c4c3C2=O)NC(=O)/C(C)=C\C=C[C@H](C)[C@H](O)[C@@H](C)[C@@H](O)[C@@H](C)[C@H](OC(C)=O)[C@@H]1C
inactive: all assays above

Cc1oc(-c2ccccc2)nc1CCOc1ccc(C[C@H](Nc2ccccc2C(=O)c2ccccc2)C(=O)O)cc1
active: [2] 56.4 µM
inactive: all other assays above

Oc1c(Cl)cc(Cl)c(Cl)c1Cl
inactive: all assays above

CCCCCCCCCCCCOCC1CO1 (stereo not given)
inactive: all assays above

CC(N)=O
inactive: all assays above

CC(C)(C)c1ccc(O)c(C(C)(C)C)c1
inactive: all assays above

CCn1cc(C(=O)O)c(=O)c2cc3c(cc21)OCO3
inactive: all assays above

CC(C)(C)c1ccc(S)cc1
inactive: all assays above

CN(C)CCC(c1ccccc1)c1ccccn1 (stereo not given)
inactive: all assays above

FC(F)(Cl)C(F)(Cl)Cl
inactive: all assays above

C=CCOC(=O)CCCCCC
inactive: all assays above

CCCCNc1c(C(=O)OCC)c(C)nc2c1cnn2CC
inactive: all assays above

O=C1C=CC(=O)N1c1ccccc1
active: [3] 35.6 µM
inactive: all other assays above

NNCCc1ccccc1
inactive: all assays above

CCCCCCCCCC/C=C/C#N
inactive: all assays above

CC1(C)CC(N)CC(C)(CN)C1 (stereo not given)
inactive: all assays above

COc1ccc(OC)c(N=Nc2c(O)ccc3ccccc23)c1
inactive: all assays above

Cc1ncc(CSSCc2cnc(C)c(O)c2CO)c(CO)c1O
inactive: all assays above

CCCCC(CC)COC(=O)CS (stereo not given)
inactive: all assays above

O=C(Cl)c1ccc(Cl)cc1Cl
inactive: all assays above

CC(O)c1ccccc1 (stereo not given)
inactive: all assays above

CC(C)CCCCCOC(=O)CCCCC(=O)OCCCCCC(C)C
inactive: all assays above

C=C1C(=C/C=C2\CCC[C@]3(C)[C@@H]([C@H](C)/C=C/[C@@H](O)C4CC4)CC[C@@H]23)C[C@@H](O)C[C@@H]1O
inactive: all assays above

CCCCCCCCCCCCCCCC[N+](C)(C)CC
inactive: [1] | [4]
active: [2] 71.2 µM | [3] 63.5 µM and 38.9 µM

CSc1ccc(O)cc1C
inactive: all assays above

C[C@]12C(=O)OC(=O)[C@H]1[C@H]1C=C[C@@H]2C1
inactive: all assays above

OB(O)O
inactive: all assays above

CC(C(=O)O)c1ccc(/C=C2\CCCCC2=O)cc1 (stereo not given)
inactive: all assays above

CCOC(=O)[C@H](CCc1ccccc1)N[C@@H](C)C(=O)N1CCC[C@H]1C(=O)O
inactive: all assays above

NNC(=O)OCc1ccccc1
inactive: all assays above

CCOC(=O)CC1(C)OCC(C)O1 (stereo not given)
inactive: all assays above

SC1CCCC1
inactive: all assays above

NS(=O)(=O)c1cc(-c2nn[nH]n2)c(NCc2cccs2)cc1Cl
inactive: all assays above

CC(=O)NS(=O)(=O)c1ccc(N)cc1
inactive: all assays above

COc1cc(/C=C/C(N)=O)cc(OC)c1OC
inactive: all assays above

OCCSc1ccccc1
inactive: all assays above

CCC(=O)OC(=O)CC
inactive: all assays above

Nc1nc(-c2ccc([N+](=O)[O-])cc2)cs1
inactive: all assays above

Cc1ncc(COP(=O)(O)O)c(C=O)c1O
inactive: all assays above

C[C@H]1C[C@H](O)c2ccsc2S1(=O)=O
inactive: all assays above

CN(C)c1ccc(O)c2c1C[C@H]1C[C@H]3[C@H](N(C)C)C(=O)C(C(N)=O)=C(O)[C@@]3(O)C(=O)C1=C2O
inactive: all assays above

c1ccc(CC2=NCCN2)cc1
inactive: all assays above

Cc1cc(Cc2ccc(N)c(C)c2)ccc1N
inactive: all assays above

CC(=O)CC(=O)Nc1ccccc1C
inactive: all assays above

CCC(C(=O)O)c1ccc(N2Cc3ccccc3C2=O)cc1 (stereo not given)
inactive: all assays above

CCc1ccccc1CC
inactive: all assays above

C=C(C)C(=O)OCCOC(=O)CC(C)=O
inactive: all assays above

COCCCCCCCCOCCC[Si](C)(O[Si](C)(C)C)O[Si](C)(C)C
inactive: all assays above

Cc1cc(NC(=O)C(=O)O)cc(C)c1Oc1ccc(O)c2c1CCC2
inactive: all assays above

CC(C)(C)c1ccc(OC2CCCCC2O)cc1 (stereo not given)
inactive: all assays above
